Screens (PubChem BioAssay)
DUX4 txn inh: inhibitors of DUX4-driven ZSCAN4 reporter expression, primary screen, 293T cells, Gaussia and Italica luciferase; 293T-iDUX4 ZSCAN4-Gaussia luciferase reporter, 24 h; active compounds read low; activity change, negative = inhibition, % (no concentration beside the values); 37,000 tested, 0.8% active; AID 1224904, 2016;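 active means mean inhibition of at least 10% in the main channel, exceeding the control channel by a set limit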;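 further: 0% = median of neutral control wells and -100% = median of positive control wells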
The depositor's hits bear a star; ! = not confirmed by another sample. Shown is part of a subset that was picked to be rich in hits.

`C[C@@H]1CCCCO[C@H](CN(C)C(=O)C2CCCCC2)[C@H](C)CN([C@@H](C)CO)C(=O)c2cc(NS(=O)(=O)c3ccccc3)ccc2O1` gave DUX4 txn inh 2.
Screening COc1ccccc1-c1ccc(C2[C@@H]3CN(S(=O)(=O)c4ccc(C)cc4)C[C@H]2N3)cc1 (stereo not given in full) returned DUX4 txn inh -34*!.
COCC(=O)N1CC2(C1)CN(Cc1ccccc1Cl)[C@H](CO)c1[nH]c3cc(OC)ccc3c12 was read as DUX4 txn inh -5.
CC(=O)N1CC[C@@H]2[C@H]1c1cc(-c3cccc(F)c3)ccc1N[C@@H]2CO was read as DUX4 txn inh 22.
`O=S(=O)(c1ccccc1)N1CCCCN2[C@@H](CO)[C@@H](c3ccc(C#CC4CCCC4)cc3)[C@@H]2C1` gave DUX4 txn inh 13.
CN1CCCCN2[C@H](C1)[C@@H](c1ccc(C#Cc3ccccc3F)cc1)[C@@H]2CO was read as DUX4 txn inh -10.
For O=C(C[C@@H]1CC[C@@H](NC(=O)CC2CC2)[C@@H](CO)O1)NCc1ccc(-c2ccccc2)cc1 the results were DUX4 txn inh 9.
CN1c2ccc(C#Cc3ccccc3F)cc2[C@H]2[C@H](CCN2C(=O)c2cnccn2)[C@H]1CO was read as DUX4 txn inh -29*.
`COc1cccc(NC(=O)C[C@@H]2CC[C@@H]3[C@H](COc4ccc(NC(=O)c5ccccc5F)cc4C(=O)N3C)O2)c1` gave DUX4 txn inh 2.
`C[C@H](O)C#Cc1ccc([C@H]2[C@H]3CN(S(=O)(=O)c4ccccc4)CCCCN3[C@H]2CO)cc1` gave DUX4 txn inh 2.
`O=S(=O)(c1ccccc1)N1CCCCN2[C@H](CO)[C@@H](c3ccc(-c4ccccc4)cc3)[C@@H]2C1` gave DUX4 txn inh -5.
Screening CN(C)C(=O)[C@@H]1[C@@H](CO)[C@@H]2Cn3c(ccc(C4=CCCCC4)c3=O)[C@@H]2N1Cc1ccc2c(c1)OCO2 returned DUX4 txn inh -15*.
For CC(=O)N1CCCCN2[C@H](C1)[C@H](c1ccc(C#Cc3ccccc3F)cc1)[C@@H]2CO the results were DUX4 txn inh -7.
For COCC#Cc1ccc([C@H]2[C@H]3CN(Cc4cccnc4)CCCCN3[C@H]2CO)cc1 the results were DUX4 txn inh 29.
`CC(=O)N1CC[C@@H]2[C@@H](CO)Nc3ccc(-c4cccc(F)c4)cc3[C@@H]21` gave DUX4 txn inh 13.
For COc1ccc2c3c([nH]c2c1)[C@@H](CO)N(S(C)(=O)=O)CC31CN(C(=O)Nc2ccccc2)C1 the results were DUX4 txn inh 17.
COc1ccccc1CN1[C@H](CO)[C@H](c2ccccc2)C12CN(C(C)=O)C2 was read as DUX4 txn inh 3.
CN(C)C(=O)c1ccc(-c2ccc(C3[C@@H]4CN(C(=O)Cc5ccncc5)C[C@H]3N4)cc2)cc1 (stereo not given in full) was read as DUX4 txn inh 16.
`Cc1cccc(-c2ccc([C@H]3[C@@H](CO)N4CCCCN(Cc5ccncc5)C[C@@H]34)cc2)c1` gave DUX4 txn inh 7.
For COc1ccc2c3c(n(C)c2c1)[C@@H](CO)N(C)CC31CCN(CC2CC2)CC1 the results were DUX4 txn inh 9.
`CC=Cc1ccc2n(c1=O)C[C@H]1[C@H](CO)[C@@H](C(=O)NCC(F)(F)F)N(C(=O)c3cccnc3)[C@@H]21` (mixture of isomers) gave DUX4 txn inh -8.
Screening COc1cccc(NC(=O)N(C)C[C@@H]2OCc3cn(nn3)CCCC(=O)N([C@@H](C)CO)C[C@@H]2C)c1 returned DUX4 txn inh -3.
`COc1cc(CN2C[C@@H]3N[C@H](C2)C3c2ccc(-c3cncnc3)cc2)cc(OC)c1` (stereo not given in full) gave DUX4 txn inh 2.
`CCN1CC(=O)N2[C@H](CO)[C@@H](c3ccc(-c4cccnc4)cc3)[C@H]2C1` gave DUX4 txn inh 6.
CC(C)NC(=O)N1CC[C@@H]2[C@H]1c1cc(-c3ccccc3)ccc1N(C)[C@H]2CO was read as DUX4 txn inh 1.
`C/C=C/c1ccc([C@H]2[C@@H](CO)N(C(=O)C3CC3)[C@H]2CN(C)S(C)(=O)=O)cc1` gave DUX4 txn inh -4.
O=C(C[C@@H]1CC[C@@H]2[C@H](COC[C@@H](O)CN2Cc2cccc(C(F)(F)F)c2)O1)NCc1ccncc1 was read as DUX4 txn inh 22.
For N#Cc1ccc(-c2ccc(C3[C@@H]4CN(C(=O)Nc5ccc(C(F)(F)F)cc5)C[C@H]3N4)cc2)cc1 (stereo not given in full) the results were DUX4 txn inh -49*!.
For C[C@H]1CN([C@@H](C)CO)C(=O)CCCn2nncc2CO[C@H]1CN(C)Cc1ccc(O)cc1 the results were DUX4 txn inh 0.
`O=C(C1CCOCC1)N1CC2(C1)[C@H](c1ccccc1)[C@@H](CO)N2Cc1ccc(Cl)cc1` gave DUX4 txn inh -3.
